Measured values from the supplement of paper PMC11732987, “Enantioselective OTUD7B fragment discovery through chemoproteomics screening and high-throughput optimisation” (Communications Chemistry, 2025).
Values without a mark were called inactive.

Legend:
Test in all cases: log2 ratio of Biotin-Ahx-Ub-VS probe labelling (fragment/DMSO); higher = less target engagement (more negative = stronger competition), active = hit call of the paper (q ≤ 0.05, log2 ratio ≤ -1)
Conditions in all cases: compound concentration: 200 uM; treatment time: 3 h
[1] = target: T1, USP19 (UniProt O94966)
T1 sequence (whole entry): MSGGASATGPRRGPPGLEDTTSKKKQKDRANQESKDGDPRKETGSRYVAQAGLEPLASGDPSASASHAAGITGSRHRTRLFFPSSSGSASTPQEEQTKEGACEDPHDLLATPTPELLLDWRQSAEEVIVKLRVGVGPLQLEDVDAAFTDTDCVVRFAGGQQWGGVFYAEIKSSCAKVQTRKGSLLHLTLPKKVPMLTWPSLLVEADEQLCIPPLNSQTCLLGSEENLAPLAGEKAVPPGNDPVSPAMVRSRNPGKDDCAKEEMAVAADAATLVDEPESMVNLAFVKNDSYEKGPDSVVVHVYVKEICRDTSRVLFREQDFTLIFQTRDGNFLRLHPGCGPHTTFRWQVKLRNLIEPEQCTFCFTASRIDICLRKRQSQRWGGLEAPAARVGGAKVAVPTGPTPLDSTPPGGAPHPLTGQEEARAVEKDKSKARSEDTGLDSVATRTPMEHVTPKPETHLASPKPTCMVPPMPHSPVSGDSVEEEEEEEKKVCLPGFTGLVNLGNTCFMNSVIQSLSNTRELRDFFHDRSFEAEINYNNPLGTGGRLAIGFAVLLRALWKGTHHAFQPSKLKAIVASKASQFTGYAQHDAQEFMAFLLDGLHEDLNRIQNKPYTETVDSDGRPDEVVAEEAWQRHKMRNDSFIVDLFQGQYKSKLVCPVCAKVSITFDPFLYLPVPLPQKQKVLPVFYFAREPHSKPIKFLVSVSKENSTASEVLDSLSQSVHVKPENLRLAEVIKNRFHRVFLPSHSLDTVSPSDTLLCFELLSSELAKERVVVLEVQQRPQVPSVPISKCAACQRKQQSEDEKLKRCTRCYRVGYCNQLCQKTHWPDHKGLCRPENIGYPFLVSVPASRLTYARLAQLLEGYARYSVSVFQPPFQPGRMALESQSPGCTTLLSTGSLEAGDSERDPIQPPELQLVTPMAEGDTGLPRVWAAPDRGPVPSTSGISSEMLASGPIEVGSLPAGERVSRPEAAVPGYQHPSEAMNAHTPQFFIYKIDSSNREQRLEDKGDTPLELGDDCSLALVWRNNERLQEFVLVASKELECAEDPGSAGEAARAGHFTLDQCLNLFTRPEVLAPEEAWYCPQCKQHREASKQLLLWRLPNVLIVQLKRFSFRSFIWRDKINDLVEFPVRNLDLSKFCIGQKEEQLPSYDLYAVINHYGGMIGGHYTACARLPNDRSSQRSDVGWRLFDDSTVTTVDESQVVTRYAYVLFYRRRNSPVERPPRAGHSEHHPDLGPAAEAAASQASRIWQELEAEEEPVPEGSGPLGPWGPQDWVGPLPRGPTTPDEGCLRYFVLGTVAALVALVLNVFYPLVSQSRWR
Summary of the method: (§1)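 HEK293T lysate (495 µg per sample, in Tris/CHAPS/IGEPAL buffer with protease inhibitors) was treated in triplicate with fragment at 200 µM or with DMSO for 3 h. It was then treated with Biotin-Ahx-Ub-VS (0.5 µM final) for 1 h. Labelled DUBs were NeutrAvidin-enriched, digested with LysC and trypsin, and run by diaPASEF LC-MS/MS. Spectronaut label-free quantities were global-median-normalised. Values are average log2 ratios fragment/DMSO by unpaired t-test, using proteins with ≥2 unique peptides.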

[2] = target: T2, USP22 (UniProt Q9UPT9)
T2 sequence (whole entry): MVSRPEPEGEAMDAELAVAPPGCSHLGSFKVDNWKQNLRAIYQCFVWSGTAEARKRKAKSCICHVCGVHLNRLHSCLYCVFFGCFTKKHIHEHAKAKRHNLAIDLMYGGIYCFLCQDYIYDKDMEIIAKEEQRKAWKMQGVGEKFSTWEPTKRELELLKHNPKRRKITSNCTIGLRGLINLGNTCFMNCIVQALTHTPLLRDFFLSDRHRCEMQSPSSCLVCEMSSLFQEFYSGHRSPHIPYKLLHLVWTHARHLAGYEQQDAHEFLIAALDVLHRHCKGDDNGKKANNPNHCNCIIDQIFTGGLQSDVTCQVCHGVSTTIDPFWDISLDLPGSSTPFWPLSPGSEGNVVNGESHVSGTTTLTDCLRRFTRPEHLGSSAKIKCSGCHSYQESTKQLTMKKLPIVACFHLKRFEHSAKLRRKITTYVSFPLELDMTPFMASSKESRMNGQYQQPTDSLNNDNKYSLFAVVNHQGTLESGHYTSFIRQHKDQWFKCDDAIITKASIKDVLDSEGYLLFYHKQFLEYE
Summary of the method: as §1

[3] = target: USP24 (UniProt Q9UPU5)
Chain of USP24 (Q9UPU5 whole entry): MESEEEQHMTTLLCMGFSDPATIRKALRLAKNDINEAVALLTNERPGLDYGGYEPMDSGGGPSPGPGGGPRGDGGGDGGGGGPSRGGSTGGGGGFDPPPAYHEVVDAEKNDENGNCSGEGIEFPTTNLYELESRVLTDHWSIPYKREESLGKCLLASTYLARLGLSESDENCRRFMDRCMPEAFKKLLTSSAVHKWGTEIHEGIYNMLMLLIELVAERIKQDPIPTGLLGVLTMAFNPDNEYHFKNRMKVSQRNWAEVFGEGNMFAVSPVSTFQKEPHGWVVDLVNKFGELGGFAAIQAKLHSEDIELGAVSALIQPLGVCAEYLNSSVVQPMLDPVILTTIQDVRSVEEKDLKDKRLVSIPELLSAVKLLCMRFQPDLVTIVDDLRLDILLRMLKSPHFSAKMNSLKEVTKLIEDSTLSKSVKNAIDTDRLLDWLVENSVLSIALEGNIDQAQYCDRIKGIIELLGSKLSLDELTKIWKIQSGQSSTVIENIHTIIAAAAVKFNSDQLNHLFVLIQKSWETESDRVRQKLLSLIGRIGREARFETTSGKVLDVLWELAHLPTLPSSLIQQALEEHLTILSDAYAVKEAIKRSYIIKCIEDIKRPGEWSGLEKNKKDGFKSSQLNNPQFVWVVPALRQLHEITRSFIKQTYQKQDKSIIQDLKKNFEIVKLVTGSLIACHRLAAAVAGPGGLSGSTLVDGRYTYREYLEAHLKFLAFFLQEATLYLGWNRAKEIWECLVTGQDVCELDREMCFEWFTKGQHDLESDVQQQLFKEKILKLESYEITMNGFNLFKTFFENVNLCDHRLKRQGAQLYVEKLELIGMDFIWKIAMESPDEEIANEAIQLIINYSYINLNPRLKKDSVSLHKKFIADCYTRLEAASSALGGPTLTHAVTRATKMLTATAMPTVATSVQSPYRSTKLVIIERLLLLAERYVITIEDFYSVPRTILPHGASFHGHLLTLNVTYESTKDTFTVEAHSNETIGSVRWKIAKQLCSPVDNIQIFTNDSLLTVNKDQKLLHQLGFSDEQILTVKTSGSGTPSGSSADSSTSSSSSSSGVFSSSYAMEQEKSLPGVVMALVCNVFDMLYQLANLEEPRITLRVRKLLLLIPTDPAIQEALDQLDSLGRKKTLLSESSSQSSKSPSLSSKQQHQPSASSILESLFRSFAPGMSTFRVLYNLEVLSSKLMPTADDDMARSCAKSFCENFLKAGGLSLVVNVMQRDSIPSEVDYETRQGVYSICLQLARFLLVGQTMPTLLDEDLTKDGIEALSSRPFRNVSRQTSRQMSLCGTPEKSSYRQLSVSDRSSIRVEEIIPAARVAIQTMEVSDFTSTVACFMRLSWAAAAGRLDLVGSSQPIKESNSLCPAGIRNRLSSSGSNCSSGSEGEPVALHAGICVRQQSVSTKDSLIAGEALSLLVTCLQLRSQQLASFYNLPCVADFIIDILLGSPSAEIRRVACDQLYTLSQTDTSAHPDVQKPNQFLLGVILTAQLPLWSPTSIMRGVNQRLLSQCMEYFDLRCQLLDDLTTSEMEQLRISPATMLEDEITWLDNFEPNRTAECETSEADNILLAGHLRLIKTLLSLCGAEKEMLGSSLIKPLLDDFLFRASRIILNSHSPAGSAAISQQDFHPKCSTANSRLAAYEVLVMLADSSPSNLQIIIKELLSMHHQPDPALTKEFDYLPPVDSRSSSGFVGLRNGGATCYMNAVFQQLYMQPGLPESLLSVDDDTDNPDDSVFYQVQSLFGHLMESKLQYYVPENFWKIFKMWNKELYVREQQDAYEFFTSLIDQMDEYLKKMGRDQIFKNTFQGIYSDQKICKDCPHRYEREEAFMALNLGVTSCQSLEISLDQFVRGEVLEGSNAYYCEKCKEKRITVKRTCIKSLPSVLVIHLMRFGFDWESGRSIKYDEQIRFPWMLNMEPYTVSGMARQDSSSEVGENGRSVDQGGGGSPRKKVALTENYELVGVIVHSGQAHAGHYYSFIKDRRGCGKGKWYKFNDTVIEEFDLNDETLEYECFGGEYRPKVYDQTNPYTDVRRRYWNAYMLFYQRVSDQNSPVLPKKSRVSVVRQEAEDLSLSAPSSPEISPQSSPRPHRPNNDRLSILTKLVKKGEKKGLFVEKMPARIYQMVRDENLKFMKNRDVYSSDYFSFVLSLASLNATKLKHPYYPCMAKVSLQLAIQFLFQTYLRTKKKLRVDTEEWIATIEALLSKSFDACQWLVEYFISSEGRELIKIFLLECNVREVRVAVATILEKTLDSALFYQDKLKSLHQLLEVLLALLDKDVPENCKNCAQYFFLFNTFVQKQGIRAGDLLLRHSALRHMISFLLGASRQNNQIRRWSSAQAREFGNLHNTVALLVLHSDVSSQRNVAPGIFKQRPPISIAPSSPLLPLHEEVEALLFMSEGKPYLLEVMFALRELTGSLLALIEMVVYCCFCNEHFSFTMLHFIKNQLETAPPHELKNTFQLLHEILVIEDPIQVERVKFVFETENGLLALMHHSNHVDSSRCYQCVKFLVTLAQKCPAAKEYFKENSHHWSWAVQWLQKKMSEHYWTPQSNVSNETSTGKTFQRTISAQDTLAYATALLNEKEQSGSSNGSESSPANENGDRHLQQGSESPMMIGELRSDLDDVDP
Summary of the method: as §1

[4] = target: T3, USP25 (UniProt Q9UHP3)
T3 sequence (whole entry): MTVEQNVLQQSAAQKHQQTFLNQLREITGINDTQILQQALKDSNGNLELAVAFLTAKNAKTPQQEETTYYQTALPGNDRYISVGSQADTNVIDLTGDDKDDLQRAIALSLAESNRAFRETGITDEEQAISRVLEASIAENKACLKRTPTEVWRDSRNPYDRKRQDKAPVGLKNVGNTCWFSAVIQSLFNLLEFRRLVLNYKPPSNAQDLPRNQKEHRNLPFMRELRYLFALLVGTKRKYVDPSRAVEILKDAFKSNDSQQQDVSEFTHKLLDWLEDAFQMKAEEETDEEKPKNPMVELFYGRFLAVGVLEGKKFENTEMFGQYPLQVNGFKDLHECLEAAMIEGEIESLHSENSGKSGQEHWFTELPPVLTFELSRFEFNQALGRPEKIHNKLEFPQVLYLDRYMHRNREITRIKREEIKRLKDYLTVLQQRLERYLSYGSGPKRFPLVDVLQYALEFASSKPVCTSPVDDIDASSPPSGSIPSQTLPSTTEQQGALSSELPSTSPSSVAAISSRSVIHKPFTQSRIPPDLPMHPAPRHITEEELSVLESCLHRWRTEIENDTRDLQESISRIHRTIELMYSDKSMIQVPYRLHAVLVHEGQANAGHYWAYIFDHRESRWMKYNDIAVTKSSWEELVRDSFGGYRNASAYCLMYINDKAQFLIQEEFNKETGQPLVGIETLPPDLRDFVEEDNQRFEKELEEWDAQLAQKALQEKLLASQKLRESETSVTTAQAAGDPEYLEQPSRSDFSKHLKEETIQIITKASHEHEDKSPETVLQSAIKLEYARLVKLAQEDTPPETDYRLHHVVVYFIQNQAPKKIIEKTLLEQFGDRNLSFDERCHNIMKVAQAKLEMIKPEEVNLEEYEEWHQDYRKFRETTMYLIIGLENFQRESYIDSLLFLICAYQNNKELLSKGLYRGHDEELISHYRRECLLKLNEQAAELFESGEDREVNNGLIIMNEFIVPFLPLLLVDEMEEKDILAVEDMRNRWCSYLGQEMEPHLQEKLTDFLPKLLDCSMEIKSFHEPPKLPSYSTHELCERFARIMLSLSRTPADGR
Summary of the method: as §1

[5] = target: T4, USP28 (UniProt Q96RU2)
T4 sequence (whole entry): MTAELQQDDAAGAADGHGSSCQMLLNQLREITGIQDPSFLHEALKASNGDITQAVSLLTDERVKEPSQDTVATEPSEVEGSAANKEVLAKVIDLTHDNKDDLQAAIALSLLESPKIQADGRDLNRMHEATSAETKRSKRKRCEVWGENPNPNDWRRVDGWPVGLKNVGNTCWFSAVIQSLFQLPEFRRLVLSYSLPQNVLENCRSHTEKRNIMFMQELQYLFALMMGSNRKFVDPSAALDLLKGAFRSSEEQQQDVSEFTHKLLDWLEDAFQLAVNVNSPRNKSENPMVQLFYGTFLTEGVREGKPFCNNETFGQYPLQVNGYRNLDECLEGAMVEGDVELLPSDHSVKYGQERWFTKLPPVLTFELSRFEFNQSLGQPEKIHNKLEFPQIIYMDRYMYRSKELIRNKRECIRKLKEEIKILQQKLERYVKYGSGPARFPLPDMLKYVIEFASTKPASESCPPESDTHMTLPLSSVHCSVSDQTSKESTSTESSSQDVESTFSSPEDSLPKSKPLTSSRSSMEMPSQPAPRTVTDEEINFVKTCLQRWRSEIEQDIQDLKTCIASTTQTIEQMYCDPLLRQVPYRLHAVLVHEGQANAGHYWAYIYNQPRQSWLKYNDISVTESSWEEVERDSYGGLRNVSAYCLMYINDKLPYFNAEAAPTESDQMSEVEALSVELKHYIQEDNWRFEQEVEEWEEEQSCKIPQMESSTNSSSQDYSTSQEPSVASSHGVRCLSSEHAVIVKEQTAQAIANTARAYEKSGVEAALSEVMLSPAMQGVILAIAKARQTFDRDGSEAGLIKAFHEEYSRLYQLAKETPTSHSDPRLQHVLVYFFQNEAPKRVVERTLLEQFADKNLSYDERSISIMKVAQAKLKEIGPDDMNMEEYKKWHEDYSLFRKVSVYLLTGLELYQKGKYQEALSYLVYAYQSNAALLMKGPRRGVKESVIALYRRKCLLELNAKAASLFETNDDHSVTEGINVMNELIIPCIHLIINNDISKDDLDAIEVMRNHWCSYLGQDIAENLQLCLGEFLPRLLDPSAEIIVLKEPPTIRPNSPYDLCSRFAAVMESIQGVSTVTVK
Summary of the method: as §1

Cl.O=C(CCl)N1CCn2ncc(O)c2C1
log2 ratio of Biotin-Ahx-Ub-VS probe labelling [1]: -0.754
log2 ratio of Biotin-Ahx-Ub-VS probe labelling [2]: -0.609
log2 ratio of Biotin-Ahx-Ub-VS probe labelling [3]: -1.05 (active)
log2 ratio of Biotin-Ahx-Ub-VS probe labelling [4]: -0.877
log2 ratio of Biotin-Ahx-Ub-VS probe labelling [5]: -1.17 (active)
